Data taken from paper PMC7862700, “An all-to-all approach to the identification of sequence-specific readers for epigenetic DNA modifications on cytosine”.

How the values were obtained:
Assay in all cases: DAPPL (digital affinity profiling via proximity ligation, sequencing); 10 mM Tris-HCl pH 7.5, 50 mM NaCl, 1 mM DTT, 4% glycerol, room temperature, 30 min; GST-TFs on glutathione beads, 16-mer random dsDNA library, 0.1% formaldehyde crosslink after washing; high values mean tight binding
Details in all cases: protein: recombinant; tags: N-terminal GST; dsDNA, one strand shown
ERF = target: T1, ERF (Homo sapiens, UniProt P50548 1-548)
T1 sequence: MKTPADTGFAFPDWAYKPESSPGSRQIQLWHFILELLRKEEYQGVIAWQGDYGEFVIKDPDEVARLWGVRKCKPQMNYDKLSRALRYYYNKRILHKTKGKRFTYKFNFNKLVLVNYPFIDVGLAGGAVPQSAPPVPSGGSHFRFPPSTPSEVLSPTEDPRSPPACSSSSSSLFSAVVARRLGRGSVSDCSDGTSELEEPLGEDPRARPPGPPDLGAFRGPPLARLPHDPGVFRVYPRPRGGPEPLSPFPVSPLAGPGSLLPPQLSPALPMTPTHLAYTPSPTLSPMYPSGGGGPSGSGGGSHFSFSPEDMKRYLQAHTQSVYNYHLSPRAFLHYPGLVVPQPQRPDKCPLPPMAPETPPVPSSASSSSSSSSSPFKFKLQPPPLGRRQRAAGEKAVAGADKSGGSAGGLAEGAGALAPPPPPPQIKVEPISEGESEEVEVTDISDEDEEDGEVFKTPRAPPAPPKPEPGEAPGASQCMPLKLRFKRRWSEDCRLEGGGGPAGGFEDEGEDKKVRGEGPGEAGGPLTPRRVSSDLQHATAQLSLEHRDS
Method in brief: (§1)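 Sequencing on an Illumina NextSeq500 followed washing, crosslinking with 0.1% formaldehyde, proximity ligation (BsaI/T4 ligase, 1 h, 37 °C) and PCR amplification of pools that had been incubated for 30 min at room temperature with 200 nmole of a random double-stranded 16-mer DNA library in Tris/NaCl/DTT/glycerol buffer. Each pool held DNA-barcoded human transcription factors, expressed in yeast as GST fusions and captured on glutathione beads, plus a tag-only sample. Binding signal is a hexamer's read frequency for a factor divided by its frequency in the tag-only sample.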

ETV3L = target: T2, ETV3L (Homo sapiens, UniProt Q6ZN32 1-361)
T2 sequence: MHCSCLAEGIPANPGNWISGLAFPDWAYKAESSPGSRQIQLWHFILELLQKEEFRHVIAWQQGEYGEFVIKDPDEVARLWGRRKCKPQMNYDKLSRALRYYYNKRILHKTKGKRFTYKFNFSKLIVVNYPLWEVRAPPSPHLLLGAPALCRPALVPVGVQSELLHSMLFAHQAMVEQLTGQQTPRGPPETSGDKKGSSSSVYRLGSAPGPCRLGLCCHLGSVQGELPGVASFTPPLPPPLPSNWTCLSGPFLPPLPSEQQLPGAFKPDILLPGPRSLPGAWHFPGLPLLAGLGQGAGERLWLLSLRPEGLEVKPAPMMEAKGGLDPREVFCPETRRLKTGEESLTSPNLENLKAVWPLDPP
Method in brief: as §1

ETS2 = target: T3, ETS2 (Homo sapiens, UniProt P15036 1-469)
T3 sequence: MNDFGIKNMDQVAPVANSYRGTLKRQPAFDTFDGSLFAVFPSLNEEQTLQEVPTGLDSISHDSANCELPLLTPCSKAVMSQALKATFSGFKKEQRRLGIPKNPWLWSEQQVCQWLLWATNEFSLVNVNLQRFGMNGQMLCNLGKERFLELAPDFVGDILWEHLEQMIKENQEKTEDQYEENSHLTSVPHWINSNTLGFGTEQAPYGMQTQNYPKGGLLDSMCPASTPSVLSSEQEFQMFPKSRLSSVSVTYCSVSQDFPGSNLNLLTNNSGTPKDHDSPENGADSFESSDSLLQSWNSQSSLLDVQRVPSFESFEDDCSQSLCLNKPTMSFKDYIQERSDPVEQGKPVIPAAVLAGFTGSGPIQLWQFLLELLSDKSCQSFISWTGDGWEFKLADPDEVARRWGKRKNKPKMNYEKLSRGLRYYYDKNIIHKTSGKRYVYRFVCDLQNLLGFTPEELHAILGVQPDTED
Method in brief: as §1

SPDEF = target: T4, SPDEF (Homo sapiens, UniProt O95238 1-335)
T4 sequence: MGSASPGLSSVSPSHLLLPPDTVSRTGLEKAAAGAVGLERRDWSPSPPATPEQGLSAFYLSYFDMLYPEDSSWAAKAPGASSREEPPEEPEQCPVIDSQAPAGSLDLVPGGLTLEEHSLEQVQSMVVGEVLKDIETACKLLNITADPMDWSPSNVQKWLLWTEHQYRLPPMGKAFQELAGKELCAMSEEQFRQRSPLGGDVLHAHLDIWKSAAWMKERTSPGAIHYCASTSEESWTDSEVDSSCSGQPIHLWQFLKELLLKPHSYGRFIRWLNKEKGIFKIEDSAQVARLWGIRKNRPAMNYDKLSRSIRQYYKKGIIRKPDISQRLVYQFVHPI
Method in brief: as §1

ETV7 = target: T5, ETV7 (Homo sapiens, UniProt Q9Y603 1-341)
T5 sequence: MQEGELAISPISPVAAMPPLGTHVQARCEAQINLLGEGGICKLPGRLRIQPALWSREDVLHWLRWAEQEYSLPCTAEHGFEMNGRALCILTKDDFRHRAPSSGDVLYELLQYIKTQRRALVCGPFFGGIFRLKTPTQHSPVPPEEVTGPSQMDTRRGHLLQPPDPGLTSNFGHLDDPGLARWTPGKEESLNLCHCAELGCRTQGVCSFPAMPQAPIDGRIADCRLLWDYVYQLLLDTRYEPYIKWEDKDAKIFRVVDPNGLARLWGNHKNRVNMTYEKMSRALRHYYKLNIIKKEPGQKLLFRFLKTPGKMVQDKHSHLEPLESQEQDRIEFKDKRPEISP
Method in brief: as §1

ELF5 = target: T6, ELF5 (Homo sapiens, UniProt Q9UKW6-2 1-255)
T6 sequence: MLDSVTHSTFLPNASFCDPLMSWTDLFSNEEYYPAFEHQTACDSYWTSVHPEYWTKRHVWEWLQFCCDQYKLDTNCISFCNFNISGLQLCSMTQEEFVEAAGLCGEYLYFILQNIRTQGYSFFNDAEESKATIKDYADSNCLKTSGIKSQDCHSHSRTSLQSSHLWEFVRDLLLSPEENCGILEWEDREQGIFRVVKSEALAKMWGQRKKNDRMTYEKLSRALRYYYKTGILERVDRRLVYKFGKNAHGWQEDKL
Method in brief: as §1

ETV3 = target: T7, ETV3 (Homo sapiens, UniProt P41162-2 1-143)
T7 sequence: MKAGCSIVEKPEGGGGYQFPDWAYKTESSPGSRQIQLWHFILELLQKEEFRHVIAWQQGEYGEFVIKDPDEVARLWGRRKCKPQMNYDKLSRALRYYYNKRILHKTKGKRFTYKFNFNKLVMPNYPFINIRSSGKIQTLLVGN
Method in brief: as §1

ETV6 = ETV6 (Homo sapiens, UniProt P41212 1-452)
Method in brief: as §1

ETV6, sequence (P41212 whole entry): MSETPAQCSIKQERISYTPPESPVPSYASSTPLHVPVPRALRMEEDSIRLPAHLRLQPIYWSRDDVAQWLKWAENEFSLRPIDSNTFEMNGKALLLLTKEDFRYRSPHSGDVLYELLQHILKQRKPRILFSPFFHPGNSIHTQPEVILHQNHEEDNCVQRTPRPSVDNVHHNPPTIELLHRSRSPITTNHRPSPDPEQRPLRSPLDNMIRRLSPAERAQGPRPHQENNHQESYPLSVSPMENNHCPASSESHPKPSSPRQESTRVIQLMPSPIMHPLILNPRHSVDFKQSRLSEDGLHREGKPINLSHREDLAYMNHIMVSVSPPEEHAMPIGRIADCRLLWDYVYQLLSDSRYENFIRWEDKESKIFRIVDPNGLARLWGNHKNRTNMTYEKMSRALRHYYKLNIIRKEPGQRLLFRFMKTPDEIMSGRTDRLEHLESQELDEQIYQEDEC

Row | Sequence | binding signal (ERF) | binding signal (ETV3L) | binding signal (ETS2) | binding signal (SPDEF) | binding signal (ETV7) | binding signal (ELF5) | binding signal (ETV3) | binding signal (ETV6)
1 | TAATTG | 1.35 fold enrichment (6-mer frequency, TF over GST control) | 1.37 fold enrichment (6-mer frequency, TF over GST control) | 1.42 fold enrichment (6-mer frequency, TF over GST control) | 1.22 fold enrichment (6-mer frequency, TF over GST control) | 1.44 fold enrichment (6-mer frequency, TF over GST control) | 1.37 fold enrichment (6-mer frequency, TF over GST control) | 1.34 fold enrichment (6-mer frequency, TF over GST control) | 1.42 fold enrichment (6-mer frequency, TF over GST control)
2 | GTATCC | 1.77 fold enrichment (6-mer frequency, TF over GST control) | 1.81 fold enrichment (6-mer frequency, TF over GST control) | 1.84 fold enrichment (6-mer frequency, TF over GST control) | 3.14 fold enrichment (6-mer frequency, TF over GST control) | 1.69 fold enrichment (6-mer frequency, TF over GST control) | 2.1 fold enrichment (6-mer frequency, TF over GST control) | 2.03 fold enrichment (6-mer frequency, TF over GST control) | 1.79 fold enrichment (6-mer frequency, TF over GST control)
3 | TACGCG | 1.13 fold enrichment (6-mer frequency, TF over GST control) | 1.13 fold enrichment (6-mer frequency, TF over GST control) | 1.14 fold enrichment (6-mer frequency, TF over GST control) | 1.23 fold enrichment (6-mer frequency, TF over GST control) | 1.02 fold enrichment (6-mer frequency, TF over GST control) | 1.09 fold enrichment (6-mer frequency, TF over GST control) | 1.16 fold enrichment (6-mer frequency, TF over GST control) | 1.15 fold enrichment (6-mer frequency, TF over GST control)
4 | CAATAC | 1.38 fold enrichment (6-mer frequency, TF over GST control) | 1.3 fold enrichment (6-mer frequency, TF over GST control) | 1.22 fold enrichment (6-mer frequency, TF over GST control) | 1.23 fold enrichment (6-mer frequency, TF over GST control) | 1.35 fold enrichment (6-mer frequency, TF over GST control) | 1.18 fold enrichment (6-mer frequency, TF over GST control) | 1.29 fold enrichment (6-mer frequency, TF over GST control) | 1.22 fold enrichment (6-mer frequency, TF over GST control)
5 | TCTTAA | 1.19 fold enrichment (6-mer frequency, TF over GST control) | 1.37 fold enrichment (6-mer frequency, TF over GST control) | 1.22 fold enrichment (6-mer frequency, TF over GST control) | 1.28 fold enrichment (6-mer frequency, TF over GST control) | 1.27 fold enrichment (6-mer frequency, TF over GST control) | 1.2 fold enrichment (6-mer frequency, TF over GST control) | 1.23 fold enrichment (6-mer frequency, TF over GST control) | 1.26 fold enrichment (6-mer frequency, TF over GST control)
6 | TTTGTT | 1.29 fold enrichment (6-mer frequency, TF over GST control) | 1.27 fold enrichment (6-mer frequency, TF over GST control) | 1.26 fold enrichment (6-mer frequency, TF over GST control) | 1.33 fold enrichment (6-mer frequency, TF over GST control) | 1.18 fold enrichment (6-mer frequency, TF over GST control) | 1.27 fold enrichment (6-mer frequency, TF over GST control) | 1.34 fold enrichment (6-mer frequency, TF over GST control) | 1.34 fold enrichment (6-mer frequency, TF over GST control)
7 | CCGACC | 1.59 fold enrichment (6-mer frequency, TF over GST control) | 1.67 fold enrichment (6-mer frequency, TF over GST control) | 1.49 fold enrichment (6-mer frequency, TF over GST control) | 1.54 fold enrichment (6-mer frequency, TF over GST control) | 1.55 fold enrichment (6-mer frequency, TF over GST control) | 1.48 fold enrichment (6-mer frequency, TF over GST control) | 1.46 fold enrichment (6-mer frequency, TF over GST control) | 1.67 fold enrichment (6-mer frequency, TF over GST control)
8 | AGCTCC | 1.24 fold enrichment (6-mer frequency, TF over GST control) | 1.25 fold enrichment (6-mer frequency, TF over GST control) | 1.33 fold enrichment (6-mer frequency, TF over GST control) | 1.4 fold enrichment (6-mer frequency, TF over GST control) | 1.17 fold enrichment (6-mer frequency, TF over GST control) | 1.2 fold enrichment (6-mer frequency, TF over GST control) | 1.22 fold enrichment (6-mer frequency, TF over GST control) | 1.32 fold enrichment (6-mer frequency, TF over GST control)
